According to PubChem BioAssay (NCATS):
Results filed as inconclusive are left out. Active and inactive are the calls of the source. Unless noted, calls follow the shape of the dose curve; as a rule, active = well fitted curve in the direction sought with a large enough effect; inconclusive = small, poorly fitted or top-dose-only effect, or another doubt; inactive = no such curve, though single readings can be large; an effect the other way counts as inactive or inconclusive.

Key:
[1] = SDT Cancer Cell Toxicity qHTS against the NCATS CANVASS Library (AID 1347365)
Method in brief: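 Cytotoxicity is measured from cellular ATP: compounds in an 11-point concentration series are pinned onto SDT cells, incubated 72 hr at 37C, then CellTiterGlo is added and luminescence read.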

[2] = KB-3-1 Cancer Cell Toxicity qHTS against the NCATS CANVASS Library (AID 1347366)
Method in brief: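 KB-3-1 cells (500/well) in DMEM with 10% FBS were exposed to compounds for 72 h at 37C. Viability was read by CellTiter-Glo luminescence.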

[3] = G06 Cancer Cell Toxicity qHTS against the NCATS CANVASS Library (AID 1347368)
Method in brief: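 Cells were plated at 500 per well, then compounds were added over an 11-point range. After 72 hr at 37C, CellTiterGlo was added and luminescence measured as ATP content.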

[4] = MCF7 Cancer Cell Toxicity qHTS against the NCATS CANVASS Library (AID 1347369)
Method in brief: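 MCF7 cells (500/well) were exposed 72 h at 37 °C to compounds in an 11-point series. Viability was read as ATP content by CellTiterGlo luminescence.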

[5] = qHTS for ATAD5 Antagonist screened against the NCATS CANVASS Library (AID 1347370)
Method in brief: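 Compounds (11-point) co-dosed with 10 µM 5-FUrd for 16 h at 37 °C onto HEK293T-ATAD5 luciferase reporter cells. Viability measured by CellTiter-Fluor fluorescence, then ATAD5 reporter signal by luminescence.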

[6] = target: Nuclear receptor subfamily 1 group I member 3 (Homo sapiens) (UniProt Q14994); assay: qHTS for Constitutive Androstane Receptor (CAR) Antagonist screened against the NCATS CANVASS Library (AID 1347372)
Method in brief: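 Antagonist mode: compound added alongside 50 nM CITCO to HepG2-hCAR-CYP2B6 reporter cells, 24hr at 37C. Viability by CellTiter-Fluor fluorescence, then CAR-driven luciferase by ONE-Glo luminescence.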

[7] = target: Nuclear receptor subfamily 1 group I member 3 (Homo sapiens) (UniProt Q14994); assay: qHTS for Constitutive Androstane Receptor (CAR) Agonist screened against the NCATS CANVASS Library (AID 1347373)
Method in brief: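 Cells were plated and allowed to attach for 4hr, then dosed with compound in an 11-point series alongside 1.5uM PK11195. After 24hr at 37C, viability was measured fluorometrically and CAR-driven CYP2B6 reporter luminescence was recorded.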

[8] = qHTS for Hypoxia signaling pathway (HIF-1) antagonists against the NCATS CANVASS Library (AID 1347374)
Method in brief: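 Antagonism scored as loss of CoCl2-driven (60 uM stock added) HRE beta-lactamase signal, read by CCF4 FRET at 460/530 nm. Compounds were tested in an 11-point series on ME-180 reporter cells for 17 hrs at 37C, with parallel CellTiter-Glo cytotoxicity.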

[9] = DH5-alpha competent E. coli microbial cell viability qHTS against the NCATS CANVASS Library (AID 1347377); settings: outcome: at 46.1 µM (top of the series)
Method in brief: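 Bacteria were dispensed at 0.2 OD, then compounds were pin-transferred. Plates were incubated overnight at 37C, after which BacTiter-Glo was added and luminescence measured 20 min later.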

[10] = qHTS for H2AX Agonists against the NCATS CANVASS Library (AID 1347378)
Method in brief: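 CHO-K1 cells (1000/well, overnight at 37C) exposed to compounds at several concentrations for 3 hr at 37C, 0.76% DMSO final. Lysates read by TR-FRET (phospho-H2AX S139 Eu-cryptate antibody / H2AX-d2 antibody) after 24 hr at room temperature; 665/615 nm ratio.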

[11] = qHTS for Inflammasome Signaling Inhibitors: IL-1-beta AlphaLISA screen against the NCATS CANVASS Library (AID 1347379)
Method in brief: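 Secreted IL-1B from human THP-1 cells quantified by AlphaLISA 16 hr after compound addition (final up to 57.5 uM). A 1 hr compound pretreatment preceded inflammasome activation with 250 ng/mL LPS plus 1.25 mM ATP (final).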

[12] = qHTS for Antimalaria activity screened against the NCATS CANVASS Library (AID 1347380)
Method in brief: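 Compounds are titrated over 11 concentrations onto Dd2 parasite cultures (0.3% parasitemia, 2.5% hematocrit). Growth over 72 h at 37C in low oxygen is measured as SYBR Green DNA fluorescence after lysis.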

[13] = Inflammasome Signaling qHTS Counterscreen: IL-1-beta AlphaLISA counterscreen against the NCATS CANVASS Library (AID 1347381)
Method in brief: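 Purified IL-1-beta (4 pg/well) + compound, 11-pt conc. series; acceptor beads 6 ug/mL + biotin-Ab 0.6 nM final, 1 h RT; SA-donor 24 ug/ml final, 30 min dark RT; read ex 680/em 615.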

[14] = Cytotoxicity qHTS for assessment of Hepg2 cells membrane integrity screened against the NCATS CANVASS Library (AID 1347387)
Method in brief: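 Cells were seeded at 2000 per well and left overnight to attach. Compounds were pin-transferred to give 0.59 nM - 46 uM in an 11-point series and incubated 5 hr at 37C. CytoTox-ONE reagent was added and, after 10 min at room temperature, fluorescence (ex 560, em 590 nm) was read.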

[15] = qHTS for Activators of p53 Stress Response Pathway screened against the NCATS CANVASS Library (AID 1347388)
Method in brief: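 Beta-lactamase reporter driven by p53 response elements in HCT-116 cells, read as the 460 nm/530 nm emission ratio after CCF4 loading, following 16 h of exposure to an 11-point series. Cell viability was measured in the same wells by CellTiter-Glo luminescence.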

[16] = qHTS assay for small molecule disruptors of mitochondrial membrane potential screened against the NCATS CANVASS Library (AID 1347389)
Method in brief: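 Mitochondrial depolarization in HepG2 cells is scored as a falling aggregate-to-monomer fluorescence ratio after 1 hr compound exposure and 30 min staining with Mito-MPS dye at 37C, each compound tested as an 11-point titration.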

[17] = Secretion counterscreen for inhibitors of the SERCaMP assay screened against the NCATS CANVASS Library (AID 1347390)
Method in brief: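 SH-SY5Y cells with constitutively secreted GLuc reporter, 1000 cells/well, treated 20 h at 37C with compounds at 0.001 - 77 uM final; secreted luciferase read as luminescence after coelenterazine; Brefeldin A as positive control.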

[18] = qHTS for activators of dead-cell proteases activity screened against the NCATS CANVASS Library (AID 1347392)
Method in brief: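 Luminescent dead-cell protease readout (AAF-aminoluciferin, 15 min, room temperature) after 5 h compound treatment of HepG2 cells (2000/well, pre-attached 18 h). Eleven concentrations.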

[19] = qHTS for inhibitors of Wild type Zika virus screened against the NCATS CANVASS Library (AID 1347396)
Method in brief: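 Vero 766 cells, 1000/well, o/n attach; cpds pin-transferred (11-pt qHTS); WT Zika added; 72 h, 37C, 5% CO2; CellTiter Glo lumi. Uninfected + vehicle = 100% inhibition.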

[20] = Viability qHTS for inhibitors of the SERCaMP assay screened against the NCATS CANVASS Library (AID 1347400)
Method in brief: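 Seed SH-SY5Y-GLuc SERCaMP MJH297 cells at 1000 per well, incubate 4 h, add compounds across an 11-point range, incubate 48 h at 37C, then add CellTiter-Glo and read luminescence.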

[21] = Redox Reaction Profiling qHTS: Assay Interference Panel against the NCATS CANVASS Library (AID 1347401)
Method in brief: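 Redox-cycling liability assessed as DTT-driven conversion of resazurin (5 uM, with 200 uM DTT, HEPES pH 7.3) to fluorescent resorufin. Fluorescence at 525/598 nm measured initially and after 15 min dark incubation.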

[22] = qHTS for inhibitors of Rabies Virus screened against the NCATS CANVASS Library (AID 1347402; calls by dose curve)
[23] = Primary qHTS for small molecule stabilizers of the endoplasmic reticulum resident proteome: Secreted ER Calcium Modulated Protein (SERCaMP) assay (AID 1508630)
Method in brief: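 The SH-SY5Y reporter protocol was run at 3 concentrations up to 38.3 uM (primary) or 11 concentrations (follow-up): 16 h compound, 100 nM thapsigargin for 4 h, then extracellular luciferase luminescence.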

[24] = Primary qHTS for inhibitors of nuclear receptor binding SET domain protein 2 (NSD2) in an isogenic RCH-ACV NSD2 p.E1099K mutant (9B) (AID 1645876)
[25] = Primary qHTS for inhibitors of nuclear receptor binding SET domain protein 2 (NSD2) in an RCH-ACV wild type WT cells (2C) (AID 1645877)

Measured: Potency

Chain of Nuclear receptor subfamily 1 group I member 3 (Homo sapiens) (Q14994 whole entry, looked up): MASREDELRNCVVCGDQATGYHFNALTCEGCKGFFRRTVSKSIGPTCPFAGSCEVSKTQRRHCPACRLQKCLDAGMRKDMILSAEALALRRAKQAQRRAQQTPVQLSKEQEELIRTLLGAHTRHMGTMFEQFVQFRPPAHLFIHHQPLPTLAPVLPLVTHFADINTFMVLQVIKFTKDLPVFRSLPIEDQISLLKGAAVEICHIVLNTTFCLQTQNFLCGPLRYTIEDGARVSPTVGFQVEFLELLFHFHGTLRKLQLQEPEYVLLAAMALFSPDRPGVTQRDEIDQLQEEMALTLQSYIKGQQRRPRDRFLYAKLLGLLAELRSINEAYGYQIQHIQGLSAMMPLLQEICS

COc1ccc2c(c1)[nH]c1c(C)nccc12
active: [1] 24.1 µM | [2] 42.9 µM | [3] 24.1 µM | [4] 34 µM | [5] 2.41 µM | [8] 17.2 µM | [11] 31.4 µM | [12] 0.0054 µM | [15] 21.5 µM | [17] 62.7 µM | [20] 27.8 µM | [24] 16.4 µM | [25] 8.2 µM
inactive: [6] | [7] | [9] | [10] | [13] | [14] | [16] | [18] | [19] | [21] | [22] | [23]
